Screening results (PubChem BioAssay)
A3A deaminase = human APOBEC3A DNA deaminase inhibition; 330,000 tested, 0.41% active; AID 493011; inhibition, % at 20 µM; recombinant A3A, FAM/TAMRA ssDNA deamination fluorescence; P31941;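 active = at least 40% inhibition at 20 µM here, with at most 30% in a related deaminase screen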;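 note: plate controls were A3A with DMSO for no effect and wells lacking A3A enzyme for full effect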
Target sequence (P31941 whole entry, looked up): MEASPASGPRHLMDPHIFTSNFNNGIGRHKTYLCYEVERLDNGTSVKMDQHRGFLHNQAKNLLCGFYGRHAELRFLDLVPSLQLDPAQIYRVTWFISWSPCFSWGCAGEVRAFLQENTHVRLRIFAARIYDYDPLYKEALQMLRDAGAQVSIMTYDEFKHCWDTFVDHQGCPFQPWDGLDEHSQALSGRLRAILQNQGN
NadD block = NadD (S. aureus) enzyme inhibition; purified NadD enzyme, colorimetric absorbance read-out; inhibition, % at 20 µM; 360,000 tested, 0.78% active; AID 602399; in the data active = inhibition above about 26%
PfG6PD inh = PfG6PD (Plasmodium falciparum) enzyme inhibition | PfGluPho enzyme, NADPH resazurin-diaphorase fluorescence | inhibition, % at 20 µM | 350,000 tested, 0.78% active | AID 504690;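 active = inhibition reaching at least a set limit at 20 µM in the primary screen, cut at about 59% in these data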;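 note: 0% = DMSO wells with substrate and 100% = DMSO wells lacking glucose-6-phosphate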
APOBEC3G inh = inhibitors of human APOBEC3G DNA deaminase; Q9HC16; 330,000 tested, 0.28% active; recombinant A3G, ssDNA deamination FAM/TAMRA fluorescence; inhibition, % at 20 µM;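 active = inhibition of at least 40% at 20 µM, with no more than 30% in the related APOBEC3A deaminase screen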;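 note: plate controls were DMSO wells with A3G for no effect and wells lacking A3G enzyme for full effect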
Target sequence (Q9HC16 whole entry, looked up): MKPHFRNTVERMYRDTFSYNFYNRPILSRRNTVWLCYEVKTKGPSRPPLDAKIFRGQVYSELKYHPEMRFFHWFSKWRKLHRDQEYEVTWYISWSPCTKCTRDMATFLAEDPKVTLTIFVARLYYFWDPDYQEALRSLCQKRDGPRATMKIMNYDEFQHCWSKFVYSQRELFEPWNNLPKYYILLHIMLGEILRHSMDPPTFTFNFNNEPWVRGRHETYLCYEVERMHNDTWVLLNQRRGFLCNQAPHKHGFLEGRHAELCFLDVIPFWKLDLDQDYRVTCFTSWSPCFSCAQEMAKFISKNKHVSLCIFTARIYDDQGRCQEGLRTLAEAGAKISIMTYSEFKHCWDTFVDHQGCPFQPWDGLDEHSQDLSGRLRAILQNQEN
H9c2 TAG inh = inhibitors of triacylglycerol accumulation; H9c2 cells, Nile Red lipid (TAG) fluorescence; cells loaded with 200 µM oleic acid; 230,000 tested, 0.66% active; inhibition, % at 12.5 µM;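 active = pattern-corrected inhibition of lipid staining of at least 50% with the nuclear-stain viability signal not falling by more than 50%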;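 note: 0% = DMSO wells and 100% = triacsin C control wells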
H9c2 protect = modulators protecting cardiomyocytes from myocardial damage; AID 588492; protection from H2O2 cell death, % at 20 µM; 360,000 tested, 0.63% active; H9c2 cardiomyocytes, H2O2 injury protection, ATPLite, 2 h;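 active = compounds giving at least 50% protection of heart cells from peroxide-induced death in the single-dose screen, raw or plate-pattern-corrected value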;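 note: 0% = DMSO wells with peroxide and 100% = DMSO wells without peroxide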
NadD inh conf = NadD (S. aureus) inhibition, single concentration confirmation; purified S. aureus NadD, colorimetric enzyme assay; inhibition, % at 20 µM; 2,000 tested, 13% active; shares compounds with NadD block; in the data active = inhibition mostly above about 42%, no sharp cut-off; inactive = mostly below about 42%
H9c2 TAG conf = triacylglycerol accumulation inhibition, confirmation; shares compounds with H9c2 TAG inh; inhibition, % at 12.5 µM; H9c2 lipid accumulation, Nile Red fluorescence; cells loaded with 200 µM oleic acid; 990 tested, 71% active;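 active = mean inhibition across replicates of 40% or more; inactive = mean inhibition below 40%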;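 note: plate controls were DMSO only wells for no effect and Triacsin C treated wells for full effect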
* marks the source's active call; other numbers are inactive results; / = no result given. This is a sample that favours compounds with a hit; in the whole collection about 2.9% have one here.

SMILES	A3A deaminase	NadD block	PfG6PD inh	APOBEC3G inh	H9c2 TAG inh	H9c2 protect	NadD inh conf	others
CCC1CCCCN1c1ccc([N+](=O)[O-])cc1/C=N/NC(=O)Cn1c2ccccc2c(=O)c2ccccc21 (stereo unspecified)	-4.1	51.0*	0.2	-9.1	27.7	-0.9	3.3
COc1ccc(NS(=O)(=O)c2ccc(O)c(NC(=O)c3cc4c(C)nn(-c5ccc(F)cc5)c4s3)c2)cc1	1.8	47.0*	-16.2	9.2	/	10.7	40.0
Cc1ccc(NC(=O)N2CCc3ccccc3C2)c(C)c1	0.9	-2.1	-4.7	-6.1	-39.4	4.7	/
Cc1ccc(NC(=O)COc2ccc(/C=C3/SC(=Nc4ccccc4)N(Cc4cccnc4)C3=O)cc2)cc1	0.0	40.1*	-2.6	-8.5	19.5	4.9	3.0
Clc1ccc(Cn2c(/C=C/c3ccco3)nc3ccccc32)cc1	-0.4	34.1*	50.8	-1.6	/	0.7	42.7
CC(C)c1ccc(CC(=O)N2CCC2(C)C(=O)NS(=O)(=O)c2cccc(OC(F)F)c2)cc1 (stereo unspecified)	/	-1.8	/	/	8.1	2.0	/
Cc1ccccc1CSCC1Nc2ccc(C(=O)NCCc3ccccc3)cc2NC1=O (stereo unspecified)	/	44.7*	14.8	/	-0.8	3.3	74.3*
Cc1cccc(-n2nc3c(c2NC(=O)c2ccco2)CSC3)c1C	34.3	43.7*	20.6	11.7	/	0.2	72.6*
Cn1c(CC(=O)Nc2ccccc2Cl)nnc1SCC(=O)NC1=NCCS1	-4.8	5.2	-2.8	-14.9	/	0.8	/
CC[n+]1c(/C=C/C=C/N(C(C)=O)c2ccccc2)sc2ccccc21	27.9	1.2	37.8	17.6	-365.4	-21.3	/
CC1CCCC(NC(=O)c2ccc3snnc3c2)C1C (stereo unspecified)	-4.6	0.8	3.3	-6.3	/	-2.6	/
CCOc1ccccc1C(=O)Nc1cc(C(=O)NCC(C)C)ccc1Cl	1.7	/	/	-3.2	/	/	/
Cc1cc(=O)oc2cc(OCc3ccc(C(=O)OCC(=O)Nc4ccc(N(C)C)cc4)cc3)ccc12	3.1	35.5*	-10.8	-2.8	-9.4	-6.0	5.2
O=C(N/N=C/C=C\c1ccccc1[N+](=O)[O-])c1cc(-c2ccc3ccccc3c2)n[nH]1	/	42.5*	-9.0	/	/	0.3	26.9*
Cc1cc(C)c2nc(SCC(=O)Nc3ccc(S(=O)(=O)N4CCCC4)cc3)c(C)cc2c1	-1.8	35.9*	-17.9	-9.2	/	-2.3	8.7
COc1cccc(CN2CC(C(=O)N3CCOCC3)CCC2=O)c1 (stereo unspecified)	0.9	-2.5	1.9	-1.4	/	0.5	/
O=[N+]([O-])c1cc(S(=O)(=O)Nc2cccc(Cl)c2)ccc1N/N=C/c1ccc(N2CCOCC2)cc1	2.6	28.2*	-6.5	-0.9	80.0*	-2.6	0.5	H9c2 TAG conf=79.1*
COc1ccccc1-c1csc(NC(=O)c2cc(-c3cccs3)nc3ccccc23)n1	0.2	22.3	-8.4	0.5	/	6.0	/
Nc1c(C(=O)Nc2ccc(S(=O)(=O)N3CCCC3)cc2)sc2nc3ccc(OC(F)(F)F)cc3cc12	-5.8	27.7	4.0	-9.0	/	11.8	/
COc1cc(/C=N/n2c(C)nc3ccccc3c2=O)ccc1O	0.4	1.9	9.0	-6.2	/	3.5	/
O=C(CSc1nnc(-c2ccccc2F)o1)Nc1ccc(N2CCOCC2)cc1	-2.3	4.1	4.8	-5.9	22.2	1.1	/
COc1ccc(C(=O)Nc2nc3c(s2)Cc2cc(OC)ccc2-3)cc1	-17.6	38.1*	33.5	-5.8	24.0	-11.9	8.6
O=C(Nc1cccc(-c2csc(Nc3ccccc3)n2)c1)c1cc([N+](=O)[O-])cc(C(F)(F)F)c1	-4.0	37.4*	5.0	-7.5	27.2	3.8	8.6
CC(C)CN1C(=O)c2ccc(NC(=O)c3cccs3)cc2C1=O	-1.9	-7.6	-2.5	-6.2	/	-8.8	/
Cc1cc(/C=N/NC(=O)c2cc3ccccc3o2)c(C)n1C	-6.5	34.8*	17.5	-8.0	/	40.9	19.4
SMILES	A3A deaminase	NadD block	PfG6PD inh	APOBEC3G inh	H9c2 TAG inh	H9c2 protect	NadD inh conf	others
COCCn1c(=O)[nH]c(=O)c2c1nc(-c1ccc(-c3ccc(Cl)cc3[N+](=O)[O-])o1)n2Cc1ccccc1	2.9	44.8*	11.0	6.0	32.2	11.0	12.9
O=C(O)c1cccc(Nc2nc(-c3cccnc3)nc3ccccc23)c1	-5.7	3.5	-8.7	-10.1	3.3	-0.4	/
Cc1ccc(-c2nnc(Oc3ccc(NC(=O)c4ccccc4)cc3)c3ccccc23)cc1	2.0	30.4*	7.0	-2.7	/	22.5	11.3
CC(C)=CCC/C(C)=C/CNC(=O)C[C@H]1C[C@H](C(=O)N2CCOCC2)[C@@]2(CCC3CCCC3)c3[nH]c4cc(-c5ccco5)ccc4c3CCN2C1=O	-0.2	45.9*	7.4	0.7	62.0*	-25.9	11.5
COc1ccc(CN(C(=O)CSc2nnc(-c3c[nH]c4ccccc34)o2)c2ccc(F)cc2)cc1OC	4.1	12.9	-2.6	0.7	-19.4	35.6	/
CCOc1ccc(Cl)cc1-c1cc(C(=O)NCc2ccccc2OC)[nH]n1	/	3.8	/	/	0.9	1.4	/
Cc1ccsc1C(=O)N1CCCC(N2CCN(c3cccc(Cl)c3)CC2)C1 (stereo unspecified)	-0.6	0.4	-20.7	-9.9	14.2	2.1	/
O=C1NC[C@H](Cc2ccc(O)cc2)N(C[C@@H]2CCCN2C[C@H](Cc2ccc(O)cc2)N2C[C@H](Cc3ccccc3)N(CC3CCCCC3)C(=O)C2=O)C1=O	/	32.9*	/	/	/	/	38.5
CC(C)c1ccc(OCC(=O)NCc2n[nH]c(=O)c3ccccc23)cc1	-2.7	-3.8	8.7	-7.5	-21.3	30.6	/
COc1ccc(C(=O)N/C(=C\c2cn(S(=O)(=O)N(C)C)c3ccccc23)C(=O)NCCCN2CCOCC2)cc1	-6.4	-9.3	13.6	-4.9	/	2.7	/
COc1ccccc1-c1noc(CCCC(=O)NC2CCCCC2)n1	-3.0	4.0	-16.7	-8.1	/	-0.4	/
COc1ccccc1Cc1c(-c2ccco2)nc2cc(C)c(Br)c(C)n12	/	60.1*	/	/	/	/	20.7
O=C1Cc2c(-c3ccccc3)cc(-c3cccc(Cl)c3)nc2-c2ccccc2N1	/	37.1*	-20.5	/	-12.9	-3.5	1.8
